# For some assays here: Potency and affinity values are given separately.
# Experiments:
# Set-up in all cases: scale not given: direction of the effect not stated beside the values
# [1] = molecular target: Protein translocase subunit SecA (Escherichia coli (strain K12)) (UniProt P10408); test: Assay to Identify E. coli SecA ATPase Inhibitors; type: functional; settings: 30 µM
# [2] = molecular target: T1, Ubiquitin-activating enzyme e1, putative (Leishmania donovani (strain BPK282A1)) (UniProt E9BSI1); test: Leishmania donovani Ubiquitin Activating Enzyme (LdE1); type: functional; settings: 30 µM
# T1 sequence (whole entry): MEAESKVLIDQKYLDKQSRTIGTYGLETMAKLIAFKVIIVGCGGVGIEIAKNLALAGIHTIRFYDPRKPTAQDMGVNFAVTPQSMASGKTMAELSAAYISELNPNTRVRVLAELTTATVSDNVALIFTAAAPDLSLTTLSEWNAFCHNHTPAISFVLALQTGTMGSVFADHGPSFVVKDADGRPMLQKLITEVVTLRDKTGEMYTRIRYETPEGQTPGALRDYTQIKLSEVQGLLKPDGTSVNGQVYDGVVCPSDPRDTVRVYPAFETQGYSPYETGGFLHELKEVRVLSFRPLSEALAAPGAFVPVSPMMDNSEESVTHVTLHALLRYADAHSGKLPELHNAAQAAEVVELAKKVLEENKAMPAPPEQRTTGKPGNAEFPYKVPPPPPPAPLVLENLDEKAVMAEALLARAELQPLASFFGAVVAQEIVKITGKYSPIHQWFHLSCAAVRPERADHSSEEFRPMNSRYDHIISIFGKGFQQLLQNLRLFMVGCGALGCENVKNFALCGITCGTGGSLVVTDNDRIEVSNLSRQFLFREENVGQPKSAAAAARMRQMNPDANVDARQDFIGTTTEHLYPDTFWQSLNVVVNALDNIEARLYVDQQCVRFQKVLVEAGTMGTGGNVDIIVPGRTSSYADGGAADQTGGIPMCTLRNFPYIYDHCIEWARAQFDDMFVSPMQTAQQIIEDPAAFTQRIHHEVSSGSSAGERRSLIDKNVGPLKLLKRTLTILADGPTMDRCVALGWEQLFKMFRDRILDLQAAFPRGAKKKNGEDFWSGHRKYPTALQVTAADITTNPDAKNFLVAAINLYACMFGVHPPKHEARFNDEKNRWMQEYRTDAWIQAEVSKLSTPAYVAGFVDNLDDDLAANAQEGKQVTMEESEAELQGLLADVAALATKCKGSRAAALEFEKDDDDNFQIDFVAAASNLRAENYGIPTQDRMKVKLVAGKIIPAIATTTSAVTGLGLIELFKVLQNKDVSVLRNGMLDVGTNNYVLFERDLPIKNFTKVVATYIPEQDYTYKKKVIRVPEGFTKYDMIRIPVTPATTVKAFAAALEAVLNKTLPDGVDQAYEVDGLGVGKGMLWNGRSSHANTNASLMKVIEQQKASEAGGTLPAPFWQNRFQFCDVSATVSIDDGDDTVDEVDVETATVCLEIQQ
# [3] = molecular target: Sialic acid-binding Ig-like lectin 9 (Homo sapiens) (UniProt Q9Y336); test: Hs-Siglec9 ALPHAscreen SOP 20170721; settings: 10 µM
# Trypanosoma cruzi = test: Trypanosoma cruzi phosphomannomutase and mannose-1-phosphate guanylyltransferase assay; type: functional; settings: 10 µM
# [4] = molecular target: T2, Arginase-2, mitochondrial (Homo sapiens) (UniProt P78540); test: in vitro enzyme assay to detect the production of urea directly proportional to the activity of Arginase II; type: functional; settings: 33.3 µM; also: in the data most compounds retested in dose-response had high values
# T2 sequence (whole entry): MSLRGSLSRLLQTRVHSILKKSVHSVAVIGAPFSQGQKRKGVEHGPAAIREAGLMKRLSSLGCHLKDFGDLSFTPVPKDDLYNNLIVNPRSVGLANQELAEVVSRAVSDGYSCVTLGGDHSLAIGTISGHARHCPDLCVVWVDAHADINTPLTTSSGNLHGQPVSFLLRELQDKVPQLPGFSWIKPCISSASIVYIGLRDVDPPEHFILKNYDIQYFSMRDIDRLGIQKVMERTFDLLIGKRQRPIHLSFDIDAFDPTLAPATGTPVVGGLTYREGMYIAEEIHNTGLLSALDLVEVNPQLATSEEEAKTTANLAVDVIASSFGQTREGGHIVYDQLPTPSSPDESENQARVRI
# [5] = molecular target: T3, Proteasome subunit beta (Trypanosoma cruzi) (UniProt O96673); test: Trypanosoma cruzi proteasome chymotrypsin-like activity (TcProtChymo) assay.; also: in the data most compounds retested in dose-response had high values; type: functional; settings: 9.37 µM
# T3 sequence (whole entry): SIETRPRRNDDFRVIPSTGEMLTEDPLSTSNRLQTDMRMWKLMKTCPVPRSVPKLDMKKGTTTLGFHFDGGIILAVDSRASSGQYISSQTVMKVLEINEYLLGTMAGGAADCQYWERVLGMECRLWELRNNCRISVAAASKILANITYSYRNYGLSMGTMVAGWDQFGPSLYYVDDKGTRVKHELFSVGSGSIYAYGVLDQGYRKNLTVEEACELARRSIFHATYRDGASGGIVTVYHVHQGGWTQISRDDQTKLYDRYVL
# Homo sapiens = species: Homo sapiens; test: To identify inhibition of the IFN signalling (Jak-Stat) pathway via expression of an eGFP reporter gene under the control of an IFN-stimulated response element (ISRE) containing MxA promoter.; type: functional; settings: 30 µM
# [6] = molecular target: T4, Tyrosyl-tRNA synthetase, putative (Trypanosoma cruzi (strain CL Brener)) (UniProt Q4DSP6); test: Trypanosoma cruzi tyrosyl tRNA synthetase (TcYRS) _High Tyrosine SOP; type: functional; settings: 30 µM; also: in the data most compounds retested in dose-response had high values
# T4 sequence (whole entry): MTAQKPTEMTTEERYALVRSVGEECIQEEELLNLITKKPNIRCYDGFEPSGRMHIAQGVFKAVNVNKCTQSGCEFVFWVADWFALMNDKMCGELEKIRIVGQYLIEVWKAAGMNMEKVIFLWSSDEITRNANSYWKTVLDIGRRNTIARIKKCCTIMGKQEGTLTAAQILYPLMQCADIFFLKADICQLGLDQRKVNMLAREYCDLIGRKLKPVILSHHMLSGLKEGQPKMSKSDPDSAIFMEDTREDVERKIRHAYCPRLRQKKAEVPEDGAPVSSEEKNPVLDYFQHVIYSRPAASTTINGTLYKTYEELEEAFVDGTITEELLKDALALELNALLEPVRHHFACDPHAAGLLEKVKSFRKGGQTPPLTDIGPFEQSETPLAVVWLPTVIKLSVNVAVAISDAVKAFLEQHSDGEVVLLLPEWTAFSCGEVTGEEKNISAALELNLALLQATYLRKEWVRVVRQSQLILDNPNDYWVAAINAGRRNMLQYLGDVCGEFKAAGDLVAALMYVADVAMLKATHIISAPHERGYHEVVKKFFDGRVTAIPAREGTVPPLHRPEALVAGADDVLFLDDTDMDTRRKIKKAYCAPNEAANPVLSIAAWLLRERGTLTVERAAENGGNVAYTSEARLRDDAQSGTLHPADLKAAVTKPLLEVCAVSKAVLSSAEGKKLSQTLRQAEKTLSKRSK
# [7] = molecular target: T4, Tyrosyl-tRNA synthetase, putative (Trypanosoma cruzi (strain CL Brener)); test: Trypanosoma cruzi tyrosyl tRNA synthetase (TcYRS) SOP; type: functional; settings: 30 µM
# [8] = molecular target: Chromo domain-containing protein 1 (Saccharomyces cerevisiae (strain ATCC 204508 / S288c) (Baker's yeast)) (UniProt P32657); test: ScCHD-1 Enzyme Inhibition Assay; type: functional; settings: 30 µM; also: in the data most compounds retested in dose-response had high values
# Chain of Chromo domain-containing protein 1 (Saccharomyces cerevisiae (strain ATCC 204508 / S288c) (Baker's yeast)) (P32657 whole entry, the tested form may be a part): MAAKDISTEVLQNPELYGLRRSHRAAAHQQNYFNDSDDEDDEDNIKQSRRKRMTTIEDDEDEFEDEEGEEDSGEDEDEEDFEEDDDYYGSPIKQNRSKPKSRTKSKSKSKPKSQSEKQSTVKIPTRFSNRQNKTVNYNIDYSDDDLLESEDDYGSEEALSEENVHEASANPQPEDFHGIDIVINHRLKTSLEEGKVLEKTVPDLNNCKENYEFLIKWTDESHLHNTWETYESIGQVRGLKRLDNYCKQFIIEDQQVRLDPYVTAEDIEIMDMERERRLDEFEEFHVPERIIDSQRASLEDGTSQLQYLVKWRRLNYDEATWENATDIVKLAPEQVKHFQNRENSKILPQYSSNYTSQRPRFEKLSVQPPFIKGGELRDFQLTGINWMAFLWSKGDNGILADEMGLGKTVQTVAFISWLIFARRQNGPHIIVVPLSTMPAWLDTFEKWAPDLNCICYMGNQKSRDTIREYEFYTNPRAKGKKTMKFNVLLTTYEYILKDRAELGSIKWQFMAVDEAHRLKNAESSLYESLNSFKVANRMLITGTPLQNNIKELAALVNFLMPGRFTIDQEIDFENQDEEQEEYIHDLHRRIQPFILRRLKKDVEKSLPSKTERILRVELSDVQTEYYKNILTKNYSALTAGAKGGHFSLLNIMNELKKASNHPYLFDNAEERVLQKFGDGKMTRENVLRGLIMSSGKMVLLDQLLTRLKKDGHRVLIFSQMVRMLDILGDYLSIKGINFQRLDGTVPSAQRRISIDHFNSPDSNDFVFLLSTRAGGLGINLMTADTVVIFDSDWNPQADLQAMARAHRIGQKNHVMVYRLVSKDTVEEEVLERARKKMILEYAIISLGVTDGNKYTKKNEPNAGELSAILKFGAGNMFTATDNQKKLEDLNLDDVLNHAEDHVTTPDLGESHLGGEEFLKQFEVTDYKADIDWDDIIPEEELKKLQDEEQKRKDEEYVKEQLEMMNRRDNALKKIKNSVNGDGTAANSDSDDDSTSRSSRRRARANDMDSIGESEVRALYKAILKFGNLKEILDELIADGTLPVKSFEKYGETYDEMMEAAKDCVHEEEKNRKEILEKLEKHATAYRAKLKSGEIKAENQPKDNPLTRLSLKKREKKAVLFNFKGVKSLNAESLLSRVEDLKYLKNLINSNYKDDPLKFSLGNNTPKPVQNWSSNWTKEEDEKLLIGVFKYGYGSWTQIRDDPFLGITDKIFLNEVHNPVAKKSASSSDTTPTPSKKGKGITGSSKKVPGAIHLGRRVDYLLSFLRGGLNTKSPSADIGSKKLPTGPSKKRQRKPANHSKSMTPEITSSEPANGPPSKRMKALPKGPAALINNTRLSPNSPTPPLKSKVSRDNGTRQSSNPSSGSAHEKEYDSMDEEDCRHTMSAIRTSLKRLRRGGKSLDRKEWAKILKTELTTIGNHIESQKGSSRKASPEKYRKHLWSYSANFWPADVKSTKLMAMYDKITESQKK
# Chain of Sialic acid-binding Ig-like lectin 9 (Homo sapiens) (Q9Y336 whole entry): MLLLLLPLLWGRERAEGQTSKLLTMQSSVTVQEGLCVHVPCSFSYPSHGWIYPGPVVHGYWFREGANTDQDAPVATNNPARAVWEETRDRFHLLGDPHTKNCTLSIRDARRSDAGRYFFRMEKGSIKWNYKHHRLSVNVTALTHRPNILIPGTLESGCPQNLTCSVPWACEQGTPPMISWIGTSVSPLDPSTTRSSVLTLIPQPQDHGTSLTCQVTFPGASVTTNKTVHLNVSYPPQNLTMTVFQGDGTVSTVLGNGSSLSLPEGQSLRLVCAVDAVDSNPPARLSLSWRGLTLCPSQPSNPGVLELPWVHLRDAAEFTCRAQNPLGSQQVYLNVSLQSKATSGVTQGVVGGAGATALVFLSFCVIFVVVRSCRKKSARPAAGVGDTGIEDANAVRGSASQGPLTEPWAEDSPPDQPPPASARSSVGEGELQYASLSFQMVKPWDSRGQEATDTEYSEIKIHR
# Chain of Protein translocase subunit SecA (Escherichia coli (strain K12)) (P10408 whole entry): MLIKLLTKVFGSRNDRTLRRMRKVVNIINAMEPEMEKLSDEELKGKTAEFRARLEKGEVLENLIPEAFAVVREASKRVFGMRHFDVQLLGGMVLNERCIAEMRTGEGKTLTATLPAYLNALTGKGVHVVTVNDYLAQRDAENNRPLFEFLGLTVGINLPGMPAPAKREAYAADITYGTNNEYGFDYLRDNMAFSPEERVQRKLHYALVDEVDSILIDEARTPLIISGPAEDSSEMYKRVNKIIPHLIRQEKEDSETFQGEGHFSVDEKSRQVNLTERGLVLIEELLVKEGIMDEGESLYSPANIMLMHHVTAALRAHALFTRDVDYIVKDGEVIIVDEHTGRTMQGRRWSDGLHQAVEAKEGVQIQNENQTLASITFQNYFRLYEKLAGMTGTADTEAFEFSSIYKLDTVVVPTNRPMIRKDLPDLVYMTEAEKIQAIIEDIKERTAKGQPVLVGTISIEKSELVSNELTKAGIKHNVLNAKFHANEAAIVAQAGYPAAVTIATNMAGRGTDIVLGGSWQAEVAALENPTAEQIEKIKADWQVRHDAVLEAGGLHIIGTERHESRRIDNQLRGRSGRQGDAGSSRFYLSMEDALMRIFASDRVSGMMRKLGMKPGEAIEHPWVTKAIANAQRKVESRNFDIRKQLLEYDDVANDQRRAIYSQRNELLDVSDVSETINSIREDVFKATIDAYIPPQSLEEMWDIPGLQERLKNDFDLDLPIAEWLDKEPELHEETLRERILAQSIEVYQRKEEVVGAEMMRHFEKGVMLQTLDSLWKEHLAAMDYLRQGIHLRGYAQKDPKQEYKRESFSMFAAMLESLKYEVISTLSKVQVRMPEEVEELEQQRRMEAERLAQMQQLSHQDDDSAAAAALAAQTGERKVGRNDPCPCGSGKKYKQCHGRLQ
Structure (SMILES),Percent Effect [1],Percent Effect [2],Percent Effect [3],Percent Effect (Trypanosoma cruzi),Percent Effect [4],Percent Effect [5],Percent Effect (Homo sapiens),Percent Effect [6],Percent Effect [7],Percent Effect [8]
O=C(NCCOc1ccc2c(c1)CCC2)N1CCS(=O)(=O)CC1,-6.68%,2.56%,-7.49%,-1.78%,-0.82%,1.28%,23.2%,-1.44%,-1.21%,-2.29%
Cc1cccc(CN2CCC3(CCN(Cc4ccccn4)C3)C2=O)c1 (stereo not given),-10.9%,6.49%,0.239%,-2.81%,3.65%,6.95%,19%,-0.966%,0%,-12.5%
CCc1ccc(O)c(C(=O)NC2CCN(Cc3ccncc3)CC2)c1,-1.01%,12.8%,-9.09%,-4.98%,1.64%,5.55%,44.9%,1.44%,8.43%,-6.65%
CN1CCOC(CNC(=O)Cc2ccccc2F)C1 (stereo not given),-1.65%,15.4%,-3.95%,3.47%,4.1%,8.11%,-18.4%,7.18%,25.3%,-5.49%
CC(=O)N1[C@H](CN(C)C)C[C@@H]2CN(C(=O)c3cccc(F)c3)CC[C@@H]21,-6.12%,9.09%,-5.21%,-3.19%,-12.8%,14.2%,14.5%,3.87%,0%,-5.63%
O=C(NCC(=O)N1CCc2ccccc2C1)c1ccoc1,-0.143%,15.6%,-3.75%,-7.46%,1.43%,18.1%,23.4%,3.92%,9.41%,-10.6%
COCCN1CCCC12CCN(C(=O)CC1CCCC1)CC2,-1.94%,-3.9%,0.315%,2.44%,0%,-0.0858%,16.7%,5.8%,12.5%,-2.58%
Cc1ccc(C(=O)N2Cc3c(CN4CCCCC4)nn(C)c3C2)cc1C,-5.88%,-1.3%,-4.75%,-3.02%,-4.86%,17.9%,-26.6%,-11.1%,-12.8%,-3.91%
CN(C)Cc1ccc(C2CCCCN2C(=O)c2cc(C3CC3)n[nH]2)cc1 (stereo not given),-11.5%,-2.7%,0.279%,-2.23%,-1.05%,11.3%,19.7%,5.85%,9.76%,-0.312%
c1ncn(CC2CN(Cc3noc(C4CC4)n3)CCO2)n1 (stereo not given),-7.36%,2.67%,2.48%,-1%,-3.55%,-1.1%,15.2%,-1.58%,0%,-8.55%
CC(C)CC(CNC(=O)NCc1cc[nH]n1)N1CCOCC1 (stereo not given),-1.69%,17.9%,-27%,7.04%,0.82%,17.8%,11.6%,4.31%,20.5%,25%
CC(Cn1cccn1)NC(=O)NCc1cccs1 (stereo not given),-2.75%,-66.7%,2.38%,-4.82%,0.887%,13%,10.9%,3.68%,7.69%,-11.3%
Nc1cc(CCC2CN(Cc3ccc(C(=O)O)cc3)CCO2)ccn1 (stereo not given),-3.81%,9.33%,-7.05%,-5.72%,-1.77%,13%,12.6%,-1.06%,2.5%,-22%
CCc1nc(CNCC2CCCN2c2cc(NC)ncn2)cs1 (stereo not given),-1.05%,0%,1.02%,9.48%,1.64%,6.91%,-11.3%,3.35%,6.02%,-3.49%
Cn1cc(CN2C[C@@H]3COC[C@]3(CNC(=O)c3ccsc3)C2)cn1,-3%,-1.3%,16.9%,-3.6%,-5.26%,9.27%,-6.13%,-1.58%,0%,-2.4%
Cc1cc2cc(C(=O)N3CC[C@H](O)[C@]4(CCCO4)C3)ccc2o1,-4.25%,17.3%,3.44%,2.17%,-3.1%,8.37%,-3.08%,6.35%,12.5%,-20.9%
CC(C)(C)c1cn2nc(N3CCCC3Cn3cncn3)sc2n1 (stereo not given),0.788%,17.9%,-6.25%,2.72%,6.15%,17.1%,12.8%,3.35%,20.5%,-6.04%
O=C(CCN1CCCN(c2nccs2)CC1)NCC1CCCCC1,-2.39%,5.33%,1.99%,-3.61%,0%,9.41%,3.1%,6.84%,7.69%,-5.72%
COc1ncccc1CNC(=O)NCCNC(=O)c1ccco1,-2.62%,13.3%,-3.85%,6.83%,1.33%,16%,18.4%,4.74%,12.8%,-6.18%
CC(C)(C)C(=O)N1C[C@H](c2ccsc2)[C@H]2CN(Cc3cccs3)CC[C@H]21,-0.241%,17.3%,-5.01%,2.37%,2.65%,17.1%,56.8%,2.12%,17.5%,-22%
COc1ccc(CN2CCN(C(C)c3nc(C4CC4)no3)CC2)cc1 (stereo not given),-1.5%,12.8%,2.49%,3.29%,-9.43%,7.76%,26.9%,3.35%,10.8%,-7.9%
CCOc1ccccc1C(=O)N1CCCC1c1ncc2c(n1)CCNC2 (stereo not given),-5.15%,4%,-1.2%,-5.72%,-4.42%,7.06%,10.5%,-6.35%,-2.5%,-31.8%
Cc1nnc(NC(=O)CN2CCCC(Cn3cncn3)C2)s1 (stereo not given),-3.75%,10.7%,7.25%,1.41%,6.21%,12.3%,-17.8%,5.79%,10.3%,-8.83%
